# Reference: the supplement of paper PMC6555819
# How the values were obtained:
# Assay in all cases: PBM binding z-score (relative to random genomic background probes); higher = stronger binding; sequences stand for … in GC…GCGATTGACAGCGTAGAATGAAGG
# [1] = system: FXR:RXRa (NR concentration 270 nM, RXRa partner concentration 90 nM)
# Outline: (§1)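 On custom Agilent 4×180K arrays, double-stranded probes with 34-nt variable regions carried direct-repeat seeds, single-nucleotide variants, half-site ablations or random human genomic background. Ligand-free nuclear receptor dimers were applied for 1 h, and binding was read with antibodies against each partner (one per run). Binding z-scores come from regression-normalized fluorescence, with the random background probes as reference.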
# [2] = system: LXRa:RXRa (NR concentration 270 nM, RXRa partner concentration 90 nM)
# Outline: as §1
# [3] = system: LXRa homodimer (NR concentration 270 nM)
# Outline: as §1
# [4] = system: LXRb:RXRa (NR concentration 270 nM, RXRa partner concentration 90 nM)
# Outline: as §1
# [5] = system: LXRb homodimer (NR concentration 270 nM)
# Outline: as §1
# [6] = system: PPARa:RXRa (NR concentration 270 nM, RXRa partner concentration 90 nM)
# Outline: as §1
# [7] = system: PPARg:RXRa (NR concentration 180 nM, RXRa partner concentration 90 nM)
# Outline: as §1
# [8] = system: PPARg:RXRa 270nM:90nM, anti-RXR (NR concentration 270 nM, RXRa partner concentration 90 nM)
# Outline: as §1
# [9] = system: PPARg:RXRa 30nM:10nM, anti-RXR (NR concentration 30 nM, RXRa partner concentration 10 nM)
# Outline: as §1
# [10] = system: PPARg:RXRa 90nM:30nM, anti-RXR (NR concentration 90 nM, RXRa partner concentration 30 nM)
# Outline: as §1
# [11] = system: PPARg:RXRa DBDmut IVT, anti-RXR (DBD mutation: RXRa K156A/R161A, NR concentration 270 nM, RXRa partner concentration 90 nM)
# Outline: as §1
# [12] = system: PPARg:RXRa IVT, anti-PPARg (NR concentration 270 nM, RXRa partner concentration 90 nM)
# Outline: as §1
# [13] = system: PPARg DBDmut:RXRa IVT, anti-PPARg (DBD mutation: PPARg1 K132A/R137A, NR concentration 270 nM, RXRa partner concentration 90 nM)
# Outline: as §1
# [14] = system: PPARg DBDmut IVT, anti-PPARg (DBD mutation: PPARg1 K132A/R137A, NR concentration 270 nM)
# Outline: as §1
# [15] = system: PPARg homodimer (NR concentration 180 nM)
# Outline: as §1
# [16] = system: PXR:RXRa (NR concentration 270 nM, RXRa partner concentration 90 nM)
# Outline: as §1
# [17] = system: PXR homodimer (NR concentration 270 nM)
# Outline: as §1
# [18] = system: RARa:RXR (NR concentration 270 nM, RXRa partner concentration 90 nM)
# Outline: as §1
# [19] = system: RARa homodimer (NR concentration 270 nM)
# Outline: as §1
# [20] = system: RARb:RXRa (NR concentration 270 nM, RXRa partner concentration 90 nM)
# Outline: as §1
Sequence,PBM binding z-score [1],PBM binding z-score [2],PBM binding z-score [3],PBM binding z-score [4],PBM binding z-score [5],PBM binding z-score [6],PBM binding z-score [7],PBM binding z-score [8],PBM binding z-score [9],PBM binding z-score [10],PBM binding z-score [11],PBM binding z-score [12],PBM binding z-score [13],PBM binding z-score [14],PBM binding z-score [15],PBM binding z-score [16],PBM binding z-score [17],PBM binding z-score [18],PBM binding z-score [19],PBM binding z-score [20]
CCTACTGGGCCATCAGGTGATTGATATCAACGTT,-0.454,-0.704,-0.341,-0.438,-0.864,0.426,1.29,1.63,0.102,1.27,3.79,4.34,0.38,-0.0432,-0.3,-0.668,-0.342,-0.448,-0.0417,0.0448
CAAACTAGGTCACAGAGGACAAAGTCCGTGCGTA,4.82,3.84,1.45,2.96,0.637,5.52,9.51,7.79,5.58,7.51,8.78,9.01,7.7,3.32,4.15,3.52,2.3,3.22,1.21,4.54
ATCGTAAGGTCGTGAGGTGAGTATACAGAAAGGC,3.26,2.69,-0.00472,2.14,0.775,3.87,1.99,2.39,0.777,1.55,0.0684,1.65,1.19,1.05,1.4,2.22,0.545,3.29,0.99,3.11
CAAACTAGGTCACGAAAGGGCAAAGTCGAATGAC,5.72,6.91,2.43,5.14,0.531,5.68,9.64,7.9,6.2,8.08,8.03,9.13,2.95,1.67,4.28,5.85,0.485,5.03,2.03,4.99
ATCGAATGGTCGTGAGGTGAGTATACAGAAAGGC,0.132,-0.131,-0.134,-0.373,-0.124,-0.301,0.654,-0.486,-0.0496,-0.425,-0.654,0.348,0.375,-0.00822,0.181,-0.104,0.00681,0.113,0.259,0.464
TGAATGAAGTTAAAGATCAGGGAACGTGGCGTCG,-0.402,-0.168,-0.348,-0.389,-0.518,0.212,0.843,1.61,0.713,1.3,-0.838,-0.0985,0.102,0.236,-0.094,-0.563,-0.811,-0.169,-0.374,-0.227
ATCGAAATGTCGTGAGGTGAGTATACAGAAAGGC,0.101,-0.0819,-0.191,-0.0754,-0.00242,-0.0374,0.546,-0.0357,-0.12,0.0916,-0.876,0.356,1.2,0.426,-0.35,-0.158,-0.418,0.27,-0.172,0.61
GATACAGGGTGAAGGCCAGAGTACGCGTATTGAT,-0.425,-0.357,-0.615,-0.42,-0.925,1.08,1.41,1.72,0.138,0.958,0.737,1.34,-0.37,-0.0968,-0.218,-0.324,-0.0784,-0.132,-0.36,0.882
AGTCAAAGTTGATCTAGGTAACGTAAGATATGCT,-0.0957,-0.391,-0.431,-0.102,-0.616,0.713,1.39,1.2,0.421,0.958,0.813,2.74,0.517,1.07,-0.371,-0.212,-0.146,-0.0598,-0.276,0.672
CCTACGGGGCCAAGGTCATTGATCAGTCAAAGCA,3.57,3.06,0.732,2.94,-0.542,3.79,2.83,3.73,1.3,2.88,0.0794,1.73,-1.66,-0.738,2.31,3.58,0.818,3.78,-0.181,3.57
CCTACTGGGCCATACAGAGGTCATTGATCATATG,2.83,4.1,5.31,3.73,0.274,3.89,2.98,3.58,1.03,2.85,4.36,4.21,1.03,0.445,4.53,5.28,2.92,5.24,1.8,3.12
CCTCGGAGGTCAGAAGGTCAGAGCTGTCCGCTTT,5.84,4.89,1.19,3.83,0.259,4.92,3.38,5.24,1.27,3.92,2.53,3.5,-1.11,-1.86,5.71,4.71,0.603,6.73,0.835,5.16
GCTAGTTTGTCAGTAAAAGGTCACACACCGGTCG,3.28,4.33,4.39,4.2,1.2,4.42,3.19,5.47,3.23,5.43,0.319,2.75,0.759,0.562,4.4,4.95,1.22,5.77,2.54,4.12
TGGCCTAGGTCATGCGGGCCAGTATAGTGTCGGC,3.58,2.57,-0.464,1.2,-1.55,3.28,1.7,2.2,0.139,0.89,1.03,2.44,-0.76,-1.48,0.35,1.12,-0.591,2.07,-0.739,3.53
CGAACTAGGTGATTGACAGGACAGTGAATAGTAA,0.0682,-0.0591,0.0308,-0.196,-0.394,1.81,2.2,1.57,0.548,1.06,6.28,5.92,0.852,0.609,0.553,-0.082,0.228,0.0788,0.46,0.167
CGTCCAAGGTCATGGGAGGTCAGTGAAGACAGAT,7.92,7.36,5.12,6.35,0.656,6.08,6.25,6.11,2.74,5.07,2.93,4.47,0.44,-0.0199,4.73,7.17,5.18,6.5,2.4,5.61
GATAGTTGGTCAGTAAAAGGTCACACACCGGTCG,3.47,4.21,4.89,4.06,0.786,4.57,3.46,4.68,2.35,3.8,1,3.26,0.61,0.944,4.23,4.92,1.52,5.65,3.2,4.42
TCTGCTAGGTCAGGTGGTCAGCTAACGAGCTGCC,1.39,0.774,-0.474,0.66,0.161,1.89,1.01,2.36,1.38,1.98,2.43,2.96,-0.185,-0.486,-0.444,0.451,-0.687,1.18,-1.1,3.38
TTACCGAGGTGAAAGGTCGTTGATGCACGCCTTG,3.99,3.64,0.332,3.53,-0.52,5.85,9.29,8.26,7.84,9.2,3.24,5.19,0.609,0.681,2.03,4.58,0.0493,6.71,-0.0852,3.11
TGTCAAAGCTCAAAGGTAACGTAAGTATCCACAC,0.08,-0.0986,-0.625,0.416,-0.838,1.04,1.25,1.81,0.686,1.43,-0.538,0.996,0.525,0.434,-0.0175,0.078,-0.43,0.683,-0.12,0.692
CCGACTGGGGCAACGGTTACCATACTCAGTACGA,-0.245,-0.501,-0.164,-0.317,-1.33,1.25,3.08,4.07,2.04,3.93,3.8,3.87,-0.196,-0.486,0.34,-0.591,-0.155,-0.576,-0.579,0.784
TAGCCTAGGTCATTGGGCTAGTATAGTACGCATC,4.29,3.19,0.404,1.81,-0.386,3.63,2.59,3.08,0.744,1.97,1.65,3.11,0.176,-0.547,0.811,1.4,-0.602,1.91,-0.44,3.46
CCTCGGAGGACAACCGGAGGTCAGAGCTGCCAGA,1.26,2.64,2.71,1.52,-0.532,1.78,0.316,0.642,-0.954,0.0511,-0.468,0.238,-0.802,-1.28,1.17,2.33,0.578,2.46,0.0885,2.98
GCTTACGGGTCAAAGGTTACAGCATGAATAGAAT,8.04,5.9,0.488,6.05,0.89,7.24,12,9.99,10,11.5,5.26,6.43,2.32,2.26,5.3,6.45,0.418,8.5,1.16,4.7
GCTGCTAGGTCAACTGATGGTCAGCTAAAGCTCG,4.31,3.05,0.34,2.04,-0.115,3.63,2.88,3.35,0.939,2.08,4.92,4.19,-0.0375,-1.12,1.55,1.66,-0.596,3,0.346,4.26
TAGCCTAGCTCATTCAGGGGCCAGTATAGAAAGC,-0.836,-1,-1.16,-0.368,-0.132,-1.13,-0.0519,-0.988,-0.46,-0.823,-0.101,-0.269,-0.969,-0.592,-1.77,-0.527,-0.788,-0.603,-1.25,-0.199
AGTCAAAGTTCATCTAGGTAACGAAAGATATGCT,6.43,5.78,4.68,3.86,1.83,5.26,7.04,6.66,3.55,5.72,0.744,4.11,1.97,1.3,3.18,5.26,6.53,4.34,2.16,5.15
ATATGCAGGTTATCGGGTCATTCAGTTTGCGCAT,3.37,3.44,1.57,3.03,0.832,4.13,4.45,4.25,1.56,3.42,4.84,5.2,2.48,0.956,2.06,3.99,7.38,4.1,0.986,2.51
CCTTACGGGTCACTCCAGGTTCTAGCATCGGAGT,4.8,4.87,0.141,2.7,-0.137,4.28,2.96,3.49,0.999,2.15,2.92,3.24,0.0574,-0.343,1.37,3.13,-0.323,3.39,0.55,3.63
